Experimental data reported in PubChem BioAssay (NCI).
Compounds without any hit were thinned out: in the full panel of roughly 83,000, 20% have a hit.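 Method: cells in 96-well plates; compound added at one concentration; 48 h incubation; percent growth measured; values under 10 scored active.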 The source made the active and inactive calls.

Columns and labels:
Test in all cases: NCI-60 one-dose screen, 48 h (100 = growth as untreated, 0 = no growth, -100 = all killed)
Conditions in all cases: 10 µM unless noted
RPMI-8226 leukemia = test system: RPMI-8226 leukemia
OVCAR-8 ovarian = test system: OVCAR-8 ovarian
OVCAR-5 ovarian = test system: OVCAR-5 ovarian
OVCAR-4 ovarian = test system: OVCAR-4 ovarian
SK-OV-3 ovarian = test system: SK-OV-3 ovarian
IGROV1 ovarian = test system: IGROV1 ovarian
OVCAR-3 ovarian = test system: OVCAR-3 ovarian
HS 578T breast = test system: HS 578T breast
NCI/ADR-RES ovarian = test system: NCI/ADR-RES ovarian
T-47D breast = test system: T-47D breast
BT-549 breast = test system: BT-549 breast
MDA-MB-435 melanoma = test system: MDA-MB-435 melanoma
SW-620 colon = test system: SW-620 colon
MCF7 breast = test system: MCF7 breast
HCT-116 colon = test system: HCT-116 colon
HCC-2998 colon = test system: HCC-2998 colon
KM12 colon = test system: KM12 colon

Measured: growth

O=C(c1c[nH]c(=O)c(-c2ccccc2)c1)c1ccccc1O
inactive: RPMI-8226 leukemia 95.2% | OVCAR-8 ovarian 85.6% | OVCAR-5 ovarian 88.5% | OVCAR-4 ovarian 95.8% | SK-OV-3 ovarian 83.6% | IGROV1 ovarian 82.7% | OVCAR-3 ovarian 98.4% | HS 578T breast 80% | NCI/ADR-RES ovarian 82.4% | T-47D breast 78.4% | BT-549 breast 93.2% | MDA-MB-435 melanoma 96.7% | SW-620 colon 92.6% | MCF7 breast 92.6% | HCT-116 colon 90.5% | HCC-2998 colon 94.2% | KM12 colon 89.6%

COc1cc(-c2nn(-c3cccc(NC(=O)c4ccccc4)c3)cc2-c2ccncc2)ccc1Cl
inactive: OVCAR-8 ovarian 19.6% | OVCAR-5 ovarian 66.4% | OVCAR-4 ovarian 46.5% | SK-OV-3 ovarian 42.1% | IGROV1 ovarian 47.4% | T-47D breast 21.8% | SW-620 colon 18.4% | HCC-2998 colon 20.1% | KM12 colon 12.3%
active: RPMI-8226 leukemia 9.39% | OVCAR-3 ovarian 0.0228% | HS 578T breast -1.34% | NCI/ADR-RES ovarian 0.342% | BT-549 breast 1.29% | MDA-MB-435 melanoma -57.9% | MCF7 breast 4.67% | HCT-116 colon 8.58%

O=C(Nc1cccc(-n2cc(-c3ccncc3)c(-c3ccc(Cl)c(O)c3)n2)c1)c1ccccc1
inactive: RPMI-8226 leukemia 60.5% | OVCAR-8 ovarian 50.9% | OVCAR-5 ovarian 115% | OVCAR-4 ovarian 40.7% | SK-OV-3 ovarian 80.1% | IGROV1 ovarian 88% | OVCAR-3 ovarian 82.1% | HS 578T breast 48.4% | NCI/ADR-RES ovarian 62.7% | T-47D breast 73.9% | BT-549 breast 83.4% | MDA-MB-435 melanoma 56.2% | SW-620 colon 76.9% | MCF7 breast 62.6% | HCT-116 colon 57.8% | HCC-2998 colon 76.8% | KM12 colon 70.1%

O=[N+]([O-])c1ccc(OCCCOc2ccccc2)cc1
inactive: RPMI-8226 leukemia 97.7% | OVCAR-8 ovarian 105% | OVCAR-5 ovarian 107% | OVCAR-4 ovarian 100% | SK-OV-3 ovarian 105% | IGROV1 ovarian 94.5% | OVCAR-3 ovarian 99.3% | HS 578T breast 108% | NCI/ADR-RES ovarian 99.8% | T-47D breast 110% | BT-549 breast 93.1% | MDA-MB-435 melanoma 99% | SW-620 colon 107% | MCF7 breast 93% | HCT-116 colon 97.4% | HCC-2998 colon 101% | KM12 colon 101%

CC(O)CN1CCCCC1 (configuration not stated)
inactive: RPMI-8226 leukemia 113% | OVCAR-8 ovarian 105% | OVCAR-5 ovarian 110% | OVCAR-4 ovarian 109% | SK-OV-3 ovarian 107% | IGROV1 ovarian 106% | OVCAR-3 ovarian 105% | HS 578T breast 113% | NCI/ADR-RES ovarian 106% | T-47D breast 137% | BT-549 breast 101% | MDA-MB-435 melanoma 105% | SW-620 colon 102% | MCF7 breast 103% | HCT-116 colon 110% | HCC-2998 colon 115% | KM12 colon 106%

COC(=O)c1nc(-c2ccccc2)oc1S(=O)(=O)N1CCN(c2cccc(Cl)c2)CC1
inactive: RPMI-8226 leukemia 36.6% | OVCAR-8 ovarian 76.3% | OVCAR-5 ovarian 81.9% | OVCAR-4 ovarian 103% | SK-OV-3 ovarian 92.9% | IGROV1 ovarian 77.8% | OVCAR-3 ovarian 69.2% | HS 578T breast 85.7% | NCI/ADR-RES ovarian 89.2% | T-47D breast 66.2% | BT-549 breast 71% | MDA-MB-435 melanoma 69.8% | SW-620 colon 61.7% | MCF7 breast 39.2% | HCT-116 colon 54.8% | HCC-2998 colon 98.8% | KM12 colon 95.1%

CN(CCCCN(C[C@H]1Cc2ncccc2CN1)[C@H]1CCCc2cccnc21)C1CCC(F)(F)CC1
inactive: RPMI-8226 leukemia 92.5% | OVCAR-8 ovarian 85.6% | OVCAR-5 ovarian 79% | OVCAR-4 ovarian 108% | SK-OV-3 ovarian 90.6% | IGROV1 ovarian 111% | OVCAR-3 ovarian 98.4% | HS 578T breast 105% | NCI/ADR-RES ovarian 85.8% | T-47D breast 99.2% | BT-549 breast 85.8% | MDA-MB-435 melanoma 108% | SW-620 colon 98.7% | MCF7 breast 83.7% | HCT-116 colon 71.1% | HCC-2998 colon 88.7% | KM12 colon 88%

COc1ccc(S(=O)(=O)n2cc(C(=O)C(=O)Nc3ccncc3)c3ccccc32)cc1F
inactive: RPMI-8226 leukemia 48.6% | OVCAR-8 ovarian 69% | OVCAR-5 ovarian 81.1% | OVCAR-4 ovarian 73.4% | SK-OV-3 ovarian 85% | IGROV1 ovarian 72% | OVCAR-3 ovarian 85.6% | HS 578T breast 88.1% | NCI/ADR-RES ovarian 67.2% | T-47D breast 67.9% | BT-549 breast 77% | MDA-MB-435 melanoma 58% | SW-620 colon 83.3% | MCF7 breast 69.8% | HCT-116 colon 69.5% | HCC-2998 colon 73.5% | KM12 colon 75%

Fc1ccc(Nc2ncnc3ccc(-c4cnc5[nH]ccc5c4)cc23)cc1Cl
active: RPMI-8226 leukemia -17.9% | OVCAR-8 ovarian -28% | OVCAR-5 ovarian 8.66% | OVCAR-4 ovarian -61% | IGROV1 ovarian -37.8% | OVCAR-3 ovarian -73.7% | HS 578T breast -12.6% | T-47D breast -35.3% | SW-620 colon 4.35% | MCF7 breast 9.34% | HCT-116 colon -36.3%
inactive: SK-OV-3 ovarian 15.3% | NCI/ADR-RES ovarian 14% | BT-549 breast 20.3% | MDA-MB-435 melanoma 51.8% | HCC-2998 colon 34% | KM12 colon 23.3%

CCOC(=O)c1cn2c3c(cccc3c1=O)C(=O)/C(=C/c1cccc(Cl)c1Cl)C2
inactive: RPMI-8226 leukemia 92.4% | OVCAR-8 ovarian 95.7% | OVCAR-5 ovarian 102% | OVCAR-4 ovarian 100% | SK-OV-3 ovarian 86.1% | IGROV1 ovarian 99.7% | OVCAR-3 ovarian 113% | HS 578T breast 100% | NCI/ADR-RES ovarian 101% | T-47D breast 75.5% | BT-549 breast 91.6% | MDA-MB-435 melanoma 106% | SW-620 colon 102% | MCF7 breast 96.2% | HCT-116 colon 105% | HCC-2998 colon 100% | KM12 colon 108%

COc1cccc(/C=C2\Oc3cc(OCCCN4CCCC4)ccc3C2=O)c1
inactive: RPMI-8226 leukemia 61.6% | OVCAR-8 ovarian 91.4% | OVCAR-5 ovarian 89.1% | OVCAR-4 ovarian 112% | SK-OV-3 ovarian 109% | IGROV1 ovarian 73.6% | OVCAR-3 ovarian 87.2% | HS 578T breast 92.5% | NCI/ADR-RES ovarian 89.1% | T-47D breast 88.1% | BT-549 breast 92.6% | MDA-MB-435 melanoma 99.2% | SW-620 colon 92.2% | MCF7 breast 51.2% | HCT-116 colon 21.1% | HCC-2998 colon 85.5% | KM12 colon 83.8%

Cc1cc(C)n(-c2nnc3n2N=C(c2ccc(-c4ccccc4)cc2)CS3)n1
active: MDA-MB-435 melanoma -7.2%
inactive: RPMI-8226 leukemia 37.2% | OVCAR-8 ovarian 52.5% | OVCAR-5 ovarian 83.8% | OVCAR-4 ovarian 74.7% | SK-OV-3 ovarian 56.8% | IGROV1 ovarian 69.6% | OVCAR-3 ovarian 15.6% | HS 578T breast 49.2% | NCI/ADR-RES ovarian 35% | T-47D breast 48.7% | BT-549 breast 48.7% | SW-620 colon 36.7% | MCF7 breast 28% | HCT-116 colon 41.8% | HCC-2998 colon 76.8% | KM12 colon 53%

COc1ccc(-c2[nH]nc(N)c2-c2cc(OC)c3c(c2)OCO3)cc1
inactive: RPMI-8226 leukemia 81.3% | OVCAR-8 ovarian 77.2% | OVCAR-5 ovarian 70% | OVCAR-4 ovarian 89.3% | SK-OV-3 ovarian 76.7% | IGROV1 ovarian 73.9% | OVCAR-3 ovarian 64.9% | HS 578T breast 40.4% | T-47D breast 62% | BT-549 breast 59.2% | SW-620 colon 20.5% | MCF7 breast 32.3% | HCT-116 colon 30.9% | HCC-2998 colon 44.3% | KM12 colon 27.8%
active: NCI/ADR-RES ovarian 8.74% | MDA-MB-435 melanoma -12.8%

N#Cc1c(-c2ccccc2)cc(-c2ccccc2)n(CC(=O)NO)c1=O
active: IGROV1 ovarian -61.4% | BT-549 breast 1.67%
inactive: RPMI-8226 leukemia 23.2% | OVCAR-8 ovarian 67.7% | OVCAR-5 ovarian 69.3% | OVCAR-4 ovarian 50.6% | SK-OV-3 ovarian 107% | OVCAR-3 ovarian 30% | HS 578T breast 39.4% | NCI/ADR-RES ovarian 11.5% | T-47D breast 14.9% | MDA-MB-435 melanoma 49.8% | SW-620 colon 59.8% | MCF7 breast 21.9% | HCT-116 colon 40.7% | HCC-2998 colon 86.5% | KM12 colon 41.2%

Cc1ccc(-c2nc(C#N)c(S(=O)(=O)n3nc(-c4ccccc4)cc3N)o2)cc1
inactive: RPMI-8226 leukemia 83.4% | OVCAR-8 ovarian 90.4% | OVCAR-5 ovarian 106% | OVCAR-4 ovarian 114% | SK-OV-3 ovarian 94.8% | IGROV1 ovarian 101% | OVCAR-3 ovarian 17.7% | HS 578T breast 95.6% | NCI/ADR-RES ovarian 94.9% | T-47D breast 18.2% | BT-549 breast 96.8% | MDA-MB-435 melanoma 100% | SW-620 colon 31.8% | MCF7 breast 79.5% | HCT-116 colon 63% | HCC-2998 colon 112% | KM12 colon 107%

O=C(Nc1cccc(-n2cc(-c3ccncc3)c(-c3ccc(Cl)c(O)c3)n2)c1)c1ccc(N2CCOCC2)c(C(F)(F)F)c1
inactive: OVCAR-8 ovarian 37% | OVCAR-5 ovarian 116% | OVCAR-4 ovarian 108% | SK-OV-3 ovarian 74.2% | IGROV1 ovarian 96.8% | OVCAR-3 ovarian 56% | HS 578T breast 15.5% | NCI/ADR-RES ovarian 43.9% | T-47D breast 69.4% | BT-549 breast 63.6% | MDA-MB-435 melanoma 35.2% | MCF7 breast 60.6% | HCT-116 colon 29.7% | HCC-2998 colon 56.4% | KM12 colon 30.6%
active: RPMI-8226 leukemia 5.19% | SW-620 colon 6.29%
